# Screens (PubChem)
# Hits are enriched below; roughly 19% of the tested compounds scored in any of these assays.
# TGFb SMAD3 inh: TGF-b pathway inhibition. Potency, µM (highest dose often 46.1 µM), for the others: at the highest dose activity, negative = inhibition, hits mostly inhibitors. HepG2 CAGA-GFP TGF-b/SMAD3 reporter, GFP fluorescence, 18 h; TGF-beta stimulated, 500 pg/mL final. 1.2% of 410,000 active. AID 588855; note: potency is the fitted concentration of half-maximal effect; % is set by controls: 0 for no effect and ±100 for the full control effect; nearly all actives have a fitted effect of over 65% in size
#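 Using HEPG2 CAGA-GFP reporter cells at 1000 cells/well, we pinned test compounds, stimulated with recombinant TGF-beta (500 pg/mL final) and measured total well GFP after 18 h.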
# S-ASM inh: human S-ASM enzyme inhibition; placental ASM, HMU-PC fluorogenic substrate, 60 min; AID 504937; 0.006% of 340,000 active; P17405; Potency, µM (highest dose often 57.5 µM), inactives show at the top dose activity change, negative = inhibition, hits mostly inhibitors; note: potency is the fitted concentration of half-maximal effect
# Target sequence (P17405 47-631 limits assumed): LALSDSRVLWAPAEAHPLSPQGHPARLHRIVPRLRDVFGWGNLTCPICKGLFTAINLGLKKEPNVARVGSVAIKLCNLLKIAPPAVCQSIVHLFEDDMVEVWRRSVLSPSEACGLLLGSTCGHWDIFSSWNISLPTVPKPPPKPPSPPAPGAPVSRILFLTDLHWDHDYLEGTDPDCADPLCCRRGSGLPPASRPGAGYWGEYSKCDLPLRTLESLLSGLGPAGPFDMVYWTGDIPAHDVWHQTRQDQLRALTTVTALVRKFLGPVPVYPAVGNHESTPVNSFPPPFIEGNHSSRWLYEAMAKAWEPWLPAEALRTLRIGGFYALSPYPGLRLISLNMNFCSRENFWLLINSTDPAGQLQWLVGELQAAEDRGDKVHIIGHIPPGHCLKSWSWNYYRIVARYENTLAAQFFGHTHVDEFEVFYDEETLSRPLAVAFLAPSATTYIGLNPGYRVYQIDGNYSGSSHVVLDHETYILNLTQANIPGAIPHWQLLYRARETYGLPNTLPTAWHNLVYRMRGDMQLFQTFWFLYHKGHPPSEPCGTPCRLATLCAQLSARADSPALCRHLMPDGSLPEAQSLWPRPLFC
#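 Human placenta-derived ASM preincubated with compound 10 min at room temperature, then reacted with 9 uM (final) fluorogenic HMU-PC substrate for 60 min at 37 C. Stop solution raises pH to 10; fluorescence read at Ex 386/Em 447 nm.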
# DT40 TDP1 no CPT: qHTS for Inhibitors of human tyrosyl-DNA phosphodiesterase 1 (TDP1): qHTS in cells in absence of CPT | DT40 Tdp1-/- hTDP1 cells, no CPT, ATP luminescence, 48 h | Potency, µM (doses to about 46.2 µM), without a hit: at the highest dose activity change, negative = growth inhibition, most hits filed as inhibitors | 15% of 420,000 active | AID 686978, 2013; note: potency is the fitted concentration of half-maximal effect; % is set by controls: 0 for no effect and ±100 for the full control effect; nearly all actives have a fitted effect of over 55% in size
#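 A cellular qHTS used chicken DT40 cells lacking endogenous Tdp1 but carrying stably transfected human TDP1. Compounds were applied without camptothecin, and cell growth kinetics were judged by ATP-dependent luminescence after ≥48 hr.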
# HepG2 tox: counter-screen for TGF-b inhibitors: cytotoxicity in HepG2 cells; HepG2 CAGA-GFP viability, ATP luminescence, 18 h; Potency, µM (top dose mostly 46.1 µM), without a hit: at the highest dose activity change, negative = cytotoxicity, most hits filed as cytotoxic; 0.76% of 410,000 active; note: potency is the fitted concentration of half-maximal effect
#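 HepG2 CAGA-GFP cells (1000/well, DMEM with 1% FBS) received compound, then TGF-beta at 500 pg/mL final, and were incubated 18 hours at 37 degrees C. Viability was read by CellTiter-Glo luminescence. Media-only wells were set as complete cell-killing and DMSO as no toxicity.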
# IL-1B inflam inh: blocks inflammasome-driven IL-1 beta release; activity change, % at 57.5 µM; AID 743279; 4.7% of 360,000 active; THP-1 LPS/ATP IL-1B secretion, AlphaLISA, 16 h; stronger effect = lower value; in the data active = activity change below about -50%; inconclusive = mostly about -30% to -49%; note: % is set by controls: 0 for no effect and ±100 for the full control effect
#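 Secreted IL-1B measured by AlphaLISA bead assay after 16 h compound exposure of THP-1 cells; compounds (final up to 57.5 uM) added 1 h before LPS (250 ng/mL) and ATP (1.25 mM) stimulation; lower signal means less secretion.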
# TDP1 cell CPT: growth inhibition of DT40 Tdp1-/-;hTDP1 cells with camptothecin (screen for TDP1 inhibitors); chicken DT40 Tdp1-/-;hTDP1 cells + 20 nM CPT, ATP luminescence, 48 h; Potency, µM (series often up to 46.2 µM), for the others: at the top dose activity change, negative = growth inhibition, actives largely listed as inhibitors; 12% of 420,000 active; AID 686979; note: potency is the fitted concentration of half-maximal effect; % is set by controls: 0 for no effect and ±100 for the full control effect; nearly all actives have a fitted effect of over 55% in size
#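 Cell growth measured by CellTiter-Glo luminescence after a minimum 48 h, 37 C compound exposure with 20 nM CPT in Tdp1-knockout DT40 cells stably expressing hTDP1, seeded 400/well; qHTS titration format.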
# Active calls of the source: *; u = inconclusive; x = no result shown. Unless noted, calls come from the whole dose curve; as a rule, active = well fitted curve in the direction sought with a large enough effect; inconclusive = small, poorly fitted or top-dose-only effect, or another doubt; inactive = no such curve, though single readings can be large; an effect the other way counts as inactive or inconclusive.
SMILES,TGFb SMAD3 inh,S-ASM inh,DT40 TDP1 no CPT,HepG2 tox,IL-1B inflam inh,TDP1 cell CPT
O=C(COc1cccc(Br)c1)Nc1ccc(Cl)c(S(=O)(=O)N2CCOCC2)c1,-19%,-13%,16µM*,-2%,u,21µM*
CC(C)CC(NC(=O)C1CCC(=O)N1)C(=O)NC(CC(C)C)C(=O)N1CCCC1C(N)=O (stereo unspecified),12%,8%,6%,-13%,-13,-15%
Cc1ccccc1N1CCN(CCN2C(=O)CC(=C3c4ccccc4-c4ccccc43)C2=O)CC1,u,-16%,-28%,1%,0,-29%
COc1ccccc1C(C[N+](=O)[O-])c1c[nH]c2ccccc12 (stereo unspecified),u,-2%,u,-4%,-89*,u
CC(C)C[C@H](NC(=O)c1[nH]cnc1C(=O)N[C@@H](C)C(=O)OC(C)(C)C)C(=O)OCc1ccccc1,u,-10%,16µM*,-72%,-16,u
O=C(Nc1cccc2ccccc12)/C(=C/c1ccc([N+](=O)[O-])cc1)NC(=O)c1ccccc1,0%,-8%,21µM*,-19%,-13,8.2µM*
Cc1ccc(NC(=O)C2(C)CCN2C(=O)Cc2ccc(C(C)(C)C)cc2)cc1C (stereo unspecified),u,x,10µM*,-45%,5,21µM*
Cc1ccc(-n2c(C)nc3c(cnn3-c3ccc(F)cc3)c2=O)cc1,-8%,-3%,15µM*,-28%,26,18µM*
Cc1c(C(=O)N2CCOCC2)cc(C(C)(C)C)n1-c1ccccc1,14%,3%,21µM*,-5%,-2,u
NC(Cc1ccc(F)cc1)c1csc(Nc2ccc(C(=O)NCCCO)cn2)n1 (stereo unspecified),27%,x,u,-3%,-4,u
Cc1c(NC(=O)CSCc2ccco2)c(=O)n(-c2ccccc2)n1C,-5%,3%,0%,9%,-1,2%
CCc1cccc(C)c1NS(=O)(=O)c1cc2[nH]c(=O)c(=O)[nH]c2cc1C,6%,x,-21%,6%,x,4%
O=C(NCCc1ccccc1)C1CCN(Cc2cccc3ccccc23)CC1,-4%,-1%,u,4%,-51*,u
NC(=O)C1CCN(c2nc(-c3ccccc3C(F)(F)F)cs2)CC1,19%,-4%,x,9%,x,x
Clc1ccc(-c2ccc(CNCC3CCCO3)o2)cc1 (stereo unspecified),-2%,-3%,u,-40%,-77*,-27%
Nc1nc2n[nH]nc2c(=O)[nH]1,u,-4%,7.3µM*,-57%,41,7.3µM*
COc1ccc(N2CCN(c3nc(NCCc4ccc(OC)c(OC)c4)nc(OC)n3)CC2)cc1,u,-3%,4.6µM*,-72%,u,6.5µM*
Brc1ccsc1-c1csc(-c2ccncc2)n1,-10%,-4%,u,-34%,13,-3%
COc1ccc(NC(=O)CSc2nnc3c(C)cc4ccccc4n23)cc1,33%,x,8%,10%,x,10%
COc1ccc(CC(N)c2csc(Nc3cccc(OC)n3)n2)cc1 (stereo unspecified),u,x,13µM*,13µM*,0,15µM*
O=C(Nc1ccc(N2CCN(C(=O)c3ccco3)CC2)cc1)c1ccc(Br)cc1,-4%,-6%,u,-2%,-1,-6%
CCOC(=O)Cc1cc(OC)c(OC)cc1Cc1cc(OC)c(OC)cc1CC(=O)OCC,-12%,3%,-16%,0%,-28,-1%
c1ccc(Nc2nc(N3CCCC3)nc(N3CCOCC3)n2)cc1,-8%,-1%,x,-4%,x,x
Cc1cccc(Nc2ncc(NC(=O)c3cccc(F)c3)c(Nc3cccc(C)c3)n2)c1,u,x,5.8µM*,-49%,x,7.3µM*
CCc1ccc(N2C=C(C(=O)OC)C(c3ccc(OC)cc3)C(C#N)=C2N)cc1 (stereo unspecified),x,x,-82%,x,-25,u
SMILES,TGFb SMAD3 inh,S-ASM inh,DT40 TDP1 no CPT,HepG2 tox,IL-1B inflam inh,TDP1 cell CPT
CCOC(=O)C1(CCOc2ccccc2)CCN(Cc2ccc3c(c2)OCCO3)CC1,-10%,0%,u,-18%,-88*,u
Cc1ccccc1C(=O)Nc1nnc2n1CCS2,3%,x,5%,-6%,x,-2%
O=[N+]([O-])c1cc(S(=O)(=O)Nc2cccc(Cl)c2)ccc1N/N=C/c1ccc(N2CCOCC2)cc1,-14%,-21%,10µM*,2%,5,u
Cc1ccc(C)c(CN2C(=O)c3ccccc3S(=O)c3ccc(C(=O)NCCC4=CCCCC4)cc32)c1 (stereo unspecified),-2%,x,16µM*,-5%,x,15µM*
C[C@H](NC(=O)c1ccco1)C(=O)NC1CCCCCC1,-3%,1%,14%,3%,0,-16%
CC(O)CCC(=O)NCCNC(=O)CCC(C)O (stereo unspecified),-1%,1%,u,-31%,7,26µM*
Cc1cccc(CN2CCC(CNC(=O)CSc3cc(=O)n(C)c4cc(Cl)ccc34)CC2)c1,0%,0%,0%,-8%,20,9%
CC(C)(C)OC(=O)N1CCC(c2c(C(=O)NCc3ccco3)cnn2-c2ccccc2)CC1,0%,x,u,-23%,x,u
Cc1cc2nn(-c3cccc4ccccc34)nc2cc1N,13%,138%,18µM*,-1%,30,21µM*
COc1ccc(C(N)c2csc(Nc3ccc(C(F)(F)F)cn3)n2)cc1 (stereo unspecified),u,x,18µM*,-102%,-8,u
CC(=O)c1ccc(Nc2nc(C(N)Cc3ccc(N)cc3)cs2)cc1 (stereo unspecified),3%,x,u,-26%,-12,u
CN1CCN(c2nc3ccccc3nc2C(C#N)S(=O)(=O)c2ccccc2)CC1 (stereo unspecified),7.9µM*,6%,-3%,-42%,u,1%
CCOc1ccc(NC(=O)CC(c2ccccc2)c2ccc(F)cc2)cc1 (stereo unspecified),-1%,-1%,15µM*,-9%,5,-15%
CCOC(=O)C(=COC(=O)c1ccccc1)NC(=O)Cc1ccccc1,4%,-1%,4%,-16%,-2,-26%
COc1ccc(C(=O)Nc2ccc(Cl)cc2C(=O)NCCN2CCOCC2)cc1,5%,-2%,-29%,-22%,-56*,-23%
